# Measurements published in PubChem BioAssay AID493169 (National Center for Advancing Translational Sciences (NCATS), 2011).
# Records with an inconclusive call do not appear. A number with no mark means an inactive call. Calls of active or inactive are those of the source. Calls come from the whole dose curve; as a rule, active = well fitted inhibition curve with a large enough effect; inconclusive = small, poorly fitted or top-dose-only effect; inactive = flat fitted curve, though single readings scatter.
# Assay: CHOP2 Reporter Counterscreen Assay for Inhibitors of Ubiquitin-specific Protease USP2a;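 note: activated enterokinase alone at 50 pM in a cell-free format rather than USP2a or CHOP2; nearly all actives have a fitted effect of over 55% in size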
# Details: purified enterokinase, fluorogenic substrate, 485/531 nm; series mostly up to 38.3 µM; activity change, negative = inhibition: at the top concentration
# How it was run: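 Cell-free counterscreen with pre-activated enterokinase alone (50 pM final) in 20mM Tris-HCl pH 8.0, 2mM CaCl2, 2mM beta-mercaptoethanol, 0.05% CHAPS; compound preincubation 30 min RT, reporter substrate 25nM final, fluorescence read after 10 min (Ex 485/Em 531).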
# % is set by controls: 0 for no effect and ±100 for the full control effect; potency is the fitted concentration of half-maximal effect.
Compound,"activity change, negative = inhibition [%]",Potency
CCCOc1ccc(-c2nc(C#N)c(N3CCN(CC)CC3)o2)cc1,-0.81,
CCOc1ccc(C(=O)c2ccc(OCC)c(N)c2)cc1N,-1.26,
COc1cc2c(ccc3cc(OC)c(OC)c(O)c32)cc1O,,5.62 µM (active)
CCN(C[C@H]1N[C@@](CC)(C(=O)OC)[C@H]2C(=O)N(Cc3ccccc3)C(=O)[C@@H]12)C(=O)Nc1ccc(C)cc1,-3.12,
O=C(Nc1ccccc1)Nc1snnc1C(=O)Nc1cccc(O)c1,-8.36,
Cc1ccc(NC(=O)c2cc3c(=O)oc4ccccc4c3s2)nc1,7.35,
COC(=O)CCC(=O)Nc1sc2c(c1C#N)CCCC2,-2.49,
O=C(Nc1cccc(C(F)(F)F)c1)/C(=C\c1ccco1)NC(=O)c1cccs1,7.95,
CCCCC(OC(=O)c1cc2occc2n1C)C(=O)NCC1CCCO1 (stereo not given),1.57,
COC(=O)CSc1nnc(NC(=O)C2CC(=O)N(c3ccc(F)cc3)C2)s1 (stereo not given),,10 µM (active)
CCNC1=C(Cl)C(=O)c2ccccc2C1=O,8.75,
COc1ccc2[nH]c(=O)c(CN(Cc3ccco3)Cc3nnnn3Cc3ccccc3)cc2c1,0.775,
Cc1cnc(N)c2c(=O)oc3ccccc3c12,1.83,
O=C(Nc1nnc(-c2cccs2)o1)c1cccc(Oc2ccccc2)c1,-2.38,
O=C(Nc1ccc(N2CCCC2)cc1)c1cccc(-c2cc3ccccc3oc2=O)c1,-5.21,
O=C(NC(=S)N1CCCc2ccccc21)c1ccc([N+](=O)[O-])cc1,6.3,
COc1ccc(-c2cc(C(F)(F)F)nc(S(C)(=O)=O)n2)cc1,-3.17,
Cc1ccc(S(=O)(=O)N2[C@@H](c3ccc(C(C)(C)C)cc3)C(C(=O)O)=CC[C@H]2c2ccc(Cl)cc2)cc1,,10 µM (active)
COc1ccc(/C=C\C(=O)O[C@@H]2C(O)C(O[C@@H]3OC(C)[C@H](O[C@@H]4OCC(O[C@H]5O[C@H](CO)[C@@H](O)C(O)C5O)C(O)C4O)C(O)C3O)[C@H](OC(=O)[C@]34CCC(C)(C)C[C@@H]3C3=CCC5[C@@]6(C)CC(O)C(O[C@@H]7OC(CO)C(O)[C@H](O)[C@H]7O)[C@@](C)(C(=O)O)C6CC[C@@]5(C)[C@]3(CO)CC4)O[C@H]2C)cc1 (stereo not given in full),-14.4,
O=c1/c(=C/c2ccco2)sc2n1CN(c1cccc(Br)c1)CN=2,-0.633,

Compound,"activity change, negative = inhibition [%]",Potency
CCOC(=O)c1[nH]c2ccc(OC)cc2c1NC(=O)CCN1CCCC(C)C1 (stereo not given),-6.26,
CCCCCCCCCCOC(=O)Cn1c(COc2ccccc2)[n+](C)c2ccccc21,,11.2 µM (active)
CCC1=[N+](CC(=O)c2ccc(Br)cc2)CCn2c(C)ccc21,-22,
Cn1c(C(=O)NCCCN2CCN(c3ccccc3F)CC2)cc2c(=O)n(C)c3ccccc3c21,2.44,
CCCOc1ccc(N2C(=O)CC(NCCc3ccc(S(N)(=O)=O)cc3)C2=O)cc1 (stereo not given),0.525,
O=C(NC1CCCCC1)C(c1ccco1)N(Cc1ccco1)C(=O)c1ccco1 (stereo not given),-14.8,
COc1ccc(-n2c(=S)[nH]c3cc(C(=O)Nc4cc(OC)c(OC)c(OC)c4)ccc3c2=O)c(OC)c1,-0.87,
O=C(c1ccccc1)N1CCN(C(=O)N2CCCCC2)CC1,2.79,
O=C(COc1ccccc1)NCCSc1ccccc1,-0.789,
Cc1ccc(C2=[N+]([O-])C(C)N(O)C2(C)C)o1 (stereo not given),-0.491,
CCOC(=O)c1c(C)[nH]c(C(=O)COC(=O)CSC)c1C,1.66,
O=C(Nc1nnc(-c2ccco2)s1)C1CCCCC1,-0.811,
O=[N+]([O-])/C(C(Cl)=C(Cl)Cl)=C(\Sc1ccccc1)N1CCCCC1,-0.355,
COc1ccc(Cc2nnc(NC(=O)Cc3cccs3)s2)cc1,,1.78 µM (active)
Cc1cc(-c2csc(NC(=O)c3ccc(=O)[nH]c3)n2)c(C)n1Cc1ccccc1,-5.1,
O=C(Nc1ccc(Nc2ccncc2)cc1)c1ccc(Nc2ccnc3ccc([N+](=O)[O-])cc23)cc1,,3.55 µM (active)
O=C(O)CP(=O)(c1ccccc1)c1ccccc1,-0.61,
Cc1cc(-c2csc(NCc3ccccc3)n2)c(C)n1C,,12.6 µM (active)
O=C1S/C(=C\C=C\c2ccco2)C(=O)N1c1ccc(O)cc1,,10 µM (active)
CCCCc1ccc(/C=C2/C(=O)ON=C2c2ccccc2)s1,-1.37,
